Experiment [1] concerns the target Norway rat Vesicular Monoamine Transporter (VMAT2), neurotransmitter transporter, Slc18a2 (gene 25549) (UniProt Q01827). In words: NVS_TR_rVMAT2: NovaScreen (NVS) Transporter Assay for Norway rat Vesicular Monoamine Transporter (VMAT2), neurotransmitter transporter (AID 2283376).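 Note: actives lower the bound radioligand signal below the DMSO level.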 In outline: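 Rat forebrain tissue preparation used in a cell-free radioligand binding format; displacement read by filter-based scintillation counting 1 hour after dosing. Primary screen in duplicate at 25 uM, actives then run in concentration series; loss of signal versus DMSO baseline.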

The target in experiment [2] is Estrogen receptor beta (Homo sapiens) (UniProt Q92731). The experiment can be described thus: OT_ER_ERbERb_0480: Odyssey Thera (OT) 8-hour HEK293T Protein-Complementation Assay for Estrogen Receptor-beta/-beta Homodimer (AID 2283357).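 Note: active means signal gain over DMSO baseline.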 In outline:
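Readout: increase in mean fluorescence intensity (nucleus for agonists; nucleus plus cytoplasm for antagonists) relative to DMSO, from a reporter-fragment complementation of human ER-beta LBD homodimer in HEK293T cells dosed 8 hours.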

For experiment [3], the target named is Glucocorticoid receptor (Homo sapiens) (UniProt P04150). In words: NVS_NR_hGR: NovaScreen (NVS) Nuclear Receptor Binding Assay for human Glucocorticoid Receptor (GR) (AID 2283363).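 For AC50: activity is loss of specific radioligand binding signal relative to DMSO.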 In outline: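 Cell-free radioligand binding with extracted receptor protein, read by filter-based scintillation counting 16 hours after dosing. Loss of specific signal versus DMSO baseline was scored. Primary screen ran in duplicate at 25 uM; actives were followed up in concentration series.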
Glucocorticoid receptor (Homo sapiens), sequence (P04150 whole entry, looked up): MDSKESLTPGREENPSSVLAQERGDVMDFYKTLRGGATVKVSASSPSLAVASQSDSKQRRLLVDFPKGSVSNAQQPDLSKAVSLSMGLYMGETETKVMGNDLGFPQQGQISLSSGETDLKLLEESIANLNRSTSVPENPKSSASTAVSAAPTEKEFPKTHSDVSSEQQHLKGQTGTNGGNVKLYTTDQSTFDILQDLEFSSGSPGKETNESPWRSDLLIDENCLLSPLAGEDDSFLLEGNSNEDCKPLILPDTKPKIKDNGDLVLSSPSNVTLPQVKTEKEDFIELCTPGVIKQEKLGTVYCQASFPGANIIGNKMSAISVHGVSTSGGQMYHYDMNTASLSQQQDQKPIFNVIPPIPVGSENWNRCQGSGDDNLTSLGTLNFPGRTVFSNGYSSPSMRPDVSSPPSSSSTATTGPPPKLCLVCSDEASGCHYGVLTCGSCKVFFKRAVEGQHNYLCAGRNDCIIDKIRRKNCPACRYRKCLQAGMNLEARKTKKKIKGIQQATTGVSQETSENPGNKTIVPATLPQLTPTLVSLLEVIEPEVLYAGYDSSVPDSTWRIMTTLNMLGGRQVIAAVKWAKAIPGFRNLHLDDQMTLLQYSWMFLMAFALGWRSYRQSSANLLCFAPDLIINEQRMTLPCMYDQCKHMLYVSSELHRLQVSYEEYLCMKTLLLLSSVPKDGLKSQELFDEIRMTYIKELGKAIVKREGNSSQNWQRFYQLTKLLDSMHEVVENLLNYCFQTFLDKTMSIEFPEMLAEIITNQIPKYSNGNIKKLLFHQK

Experiment [4] deals with rat Androgen Receptor (AR), Ar (gene 24208) (UniProt P15207). The experiment can be described thus: NVS_NR_rAR: NovaScreen (NVS) Nuclear Receptor Binding Assay for rat Androgen Receptor (AR) (AID 2283366). In outline:
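Cell-free radioligand binding on extracts of prostate from testosterone-pretreated rats, read by filter-based scintillation counting 18 h after dosing. Loss of bound signal fitted positively versus DMSO; primary screen in duplicate at 25 uM, actives followed up in concentration series.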

In experiment [5] the target is Nuclear receptor subfamily 1 group I member 2 (Homo sapiens) (UniProt O75469). The experiment can be described thus: NVS_NR_hPXR: NovaScreen (NVS) Nuclear Receptor Binding Assay for human Pregnane X Receptor (PXR) (AID 2283365).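 Note: a drop in FRET signal versus DMSO baseline means the compound binds.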 In outline: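 Binding was measured by time-resolved fluorescence resonance energy transfer after a 2 h exposure of extracted human PXR protein without cells. Compounds were first tested at 25 uM in duplicate, with concentration series for actives; DMSO defined baseline.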
Nuclear receptor subfamily 1 group I member 2 (Homo sapiens), sequence (O75469 whole entry, looked up): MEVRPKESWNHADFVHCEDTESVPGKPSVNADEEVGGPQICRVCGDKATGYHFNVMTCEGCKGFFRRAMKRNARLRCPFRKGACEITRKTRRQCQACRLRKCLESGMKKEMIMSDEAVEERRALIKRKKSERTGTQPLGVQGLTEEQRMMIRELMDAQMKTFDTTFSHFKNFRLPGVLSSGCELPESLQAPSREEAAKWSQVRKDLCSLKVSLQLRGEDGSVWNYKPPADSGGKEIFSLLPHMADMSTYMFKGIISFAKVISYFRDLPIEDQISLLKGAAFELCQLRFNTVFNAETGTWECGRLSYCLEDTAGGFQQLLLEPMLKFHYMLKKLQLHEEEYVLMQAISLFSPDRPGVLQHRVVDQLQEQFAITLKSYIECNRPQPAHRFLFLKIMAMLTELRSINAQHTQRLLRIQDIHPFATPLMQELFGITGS

In experiment [6] the target is Retinoic acid receptor alpha (Homo sapiens) (UniProt P10276). The experiment can be described thus: NVS_NR_hRAR_Antagonist: NovaScreen (NVS) Nuclear Receptor Binding Assay for human Retinoic Acid Alpha Receptor Antagonism (RAR) (AID 2283358). In outline: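 Cell-free TR-FRET binding assay on extracted receptor protein, run in antagonist mode; signal read 2 hours after chemical dosing. Loss of signal was fitted relative to DMSO baseline. Screened at 25 uM in duplicate, actives followed up in concentration series.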
Retinoic acid receptor alpha (Homo sapiens), sequence (P10276 whole entry, looked up): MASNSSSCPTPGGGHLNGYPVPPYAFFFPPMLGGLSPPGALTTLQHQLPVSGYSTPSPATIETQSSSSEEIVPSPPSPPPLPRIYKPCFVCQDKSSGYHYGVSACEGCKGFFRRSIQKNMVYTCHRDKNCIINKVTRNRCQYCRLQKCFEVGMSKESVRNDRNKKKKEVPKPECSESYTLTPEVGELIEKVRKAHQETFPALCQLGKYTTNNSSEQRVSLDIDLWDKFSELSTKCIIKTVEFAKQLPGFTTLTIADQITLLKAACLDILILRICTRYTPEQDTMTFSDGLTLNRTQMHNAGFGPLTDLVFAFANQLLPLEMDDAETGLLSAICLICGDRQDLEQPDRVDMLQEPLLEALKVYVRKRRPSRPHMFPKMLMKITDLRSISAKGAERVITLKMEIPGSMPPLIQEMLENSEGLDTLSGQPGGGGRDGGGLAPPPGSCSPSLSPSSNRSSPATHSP

The target in the next experiment is PGR (gene 5241) (UniProt P06401). The experiment can be described thus: NVS_NR_hPR: NovaScreen (NVS) Nuclear Receptor Binding Assay for human Progestron Receptor (PR) (AID 2283360).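 Note: active means loss of bound radioligand signal versus DMSO baseline.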 In outline:
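Cell-free radioligand binding using receptor protein extracted from T47D cells, read by scintillation counting 18 hours after dosing. Loss of signal relative to DMSO baseline indicates displacement; primary screen single concentration 25 uM in duplicate, actives followed in concentration series.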

The target of experiment [7] is human Thyroid Receptor Alpha (TRa), THRA (gene 7067) (UniProt P10827). In words: NVS_NR_hTRa_Antagonist: NovaScreen (NVS) Nuclear Receptor Binding Assay for human Thyroid Receptor Alpha Antagonism (TRa) (AID 2283362). In outline: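 Chemicals were first screened in duplicate at 25 uM, then actives were retested in concentration series. Binding to the extracted receptor was measured 1 h after dosing by AlphaLISA chemiluminescence, with decreased signal versus DMSO scored as activity.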

Experiment [8] deals with human Serotonin Transporter (SERT), SLC6A4 (gene 6532) (UniProt P31645). In words: NVS_TR_hSERT: NovaScreen (NVS) Transporter Assay for human Serotonin Transporter (SERT) (AID 2283372). In outline: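 Radioligand binding to native SERT in human platelet membranes, read by filter-based scintillation counting 1 h after dosing. Primary screen in duplicate at 25 uM; actives followed up in concentration series; loss of signal versus DMSO baseline.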

For experiment [9], the target named is rat Serotonin Transporter (SERT), Slc6a4 (gene 25553) (UniProt P31652). In words: NVS_TR_rSERT: NovaScreen (NVS) Transporter Assay for rat Serotonin Transporter (SERT) (AID 2283375). In outline:
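Steps: rat forebrain membranes dosed with chemical (25 uM duplicate primary; concentration series for actives); 1 h incubation; labelled ligand bound, filtered, counted by scintillation. Activity scored as signal loss vs DMSO.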

The target in experiment [10] is mouse Estrogen Receptor alpha (Era), Esr1 (gene 13982) (UniProt P19785). The experiment can be described thus: NVS_NR_mERa: NovaScreen (NVS) Nuclear Receptor Binding Assay for mouse Estrogen Receptor alpha (Era) (AID 2283378).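 Note: hit means loss of bound radioligand signal relative to DMSO.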 In outline:
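Test chemicals competed against a specific radioligand for binding to cell-free mouse Era. Duplicate wells at 25 uM were read 18 hours later by filter-based radiodetection, with loss of signal against DMSO scored as activity.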

Experiment [11] addresses guinea pig Sigma Receptor, Non-selective Binding, SIGMAR1 (gene 100135589) (UniProt Q60492). The experiment can be described thus: NVS_OR_gSIGMA_NonSelective: NovaScreen (NVS) Nuclear Receptor Binding Assay for guinea pig Sigma Receptor, Non-selective Binding (AID 2283367). In outline:
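Guinea pig brain membranes, cell-free radioligand binding; read 1 h after dosing by filter-based scintillation counting. Loss of signal vs DMSO baseline taken as displacement. Primary screen single concentration 25 uM in duplicate; actives retested in concentration series.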

The target in experiment [12] is human Dopamine Transporter (DAT), SLC6A3 (gene 6531) (UniProt Q01959). The experiment can be described thus: NVS_TR_hDAT: NovaScreen (NVS) Transporter Assay for human Dopamine Transporter (DAT) (AID 2283374).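 Note: activity means loss of bound radioligand signal relative to DMSO.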 In outline:
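Cell-free radioligand binding to extracted human DAT protein, read 1 h after dosing by filter-based scintillation counting. Loss of specific binding scored against DMSO baseline; primary screen in duplicate at 25 uM, actives then run in concentration series.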

Experiment [13] addresses Peroxisome proliferator-activated receptor gamma (Homo sapiens) (UniProt P37231). The experiment can be described thus: NVS_NR_hPPARg: NovaScreen (NVS) Nuclear Receptor Binding Assay for human Peroxisome Proliferator-activated Receptor gamma (PPARg) (AID 2283370). In outline: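 Fluorescence polarization measures competitive binding to extracted PPARg in a cell-free format. Reading is taken at 2 h; activity is signal loss relative to DMSO. Screening at 25 uM in duplicate preceded confirmatory dose series.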

Experiment [14] relates to guinea pig Dopamine Transporter (DAT), gene 100714898. In words: NVS_TR_gDAT: NovaScreen (NVS) Transporter Assay for guinea pig Dopamine Transporter (DAT) (AID 2283369).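 Note: active compounds lower bound radioligand signal relative to DMSO.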 In outline: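 Test chemicals were incubated 2 h with guinea pig striatal membranes and a radioligand; bound label was separated by filtration and counted. Screening ran at 25 uM, followed by concentration-response testing to a 50 uM maximum.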

Experiment [15] concerns the target human Adenosine Transporter (Adot), SLC29A1 (gene 2030) (UniProt Q99808). In words: NVS_TR_hAdoT: NovaScreen (NVS) Transporter Assay for human Adenosine Transporter (Adot) (AID 2283368). In outline:
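U937-derived membranes, cell-free radioligand binding, filter scintillation 1 h after dosing. 25 uM duplicate screen; hits (e.g. 30% inhibition) run in concentration-response up to 50 uM; loss of signal versus DMSO.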

The target of experiment [16] is Retinoic acid receptor alpha (Homo sapiens) (UniProt P10276). In words: NVS_NR_hRARa_Agonist: NovaScreen (NVS) Nuclear Receptor Binding Assay for human Retinoic Acid Alpha Receptor Agonism (RAR) (AID 2283361). In outline: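 Cell-free TR-FRET binding read-out with extracted human RARα protein, read 2 h after compound addition. Gain of signal scored against DMSO baseline. Primary screen at a single 25 uM in duplicate; actives then retested in concentration series.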

The target in experiment [17] is human Norepinephrine Transporter (NET), SLC6A2 (gene 6530) (UniProt P23975). The experiment can be described thus: NVS_TR_hNET: NovaScreen (NVS) Transporter Assay for human Norepinephrine Transporter (NET) (AID 2283377).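 Note: cell-free membrane protein extracted from CHO cells expressing human NET.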 In outline: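 Radioligand binding to human NET in cell-free CHO-derived protein preparations, read by filter-based scintillation counting 1 hour after dosing. Loss of signal versus DMSO baseline indicated displacement; primary screening in duplicate at 25 uM, actives then titrated.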

Structures are written as SMILES. Inconclusive results are not listed. Calls of active or inactive are those of the source. Rule for the calls: active = hit-call score of the fitted dose curve at least 0.9, where 1 is the maximum; inconclusive = response in the unintended direction; inactive = score below 0.9.

In general, AC50 refers to the concentration at which the activity in the assay is half-maximal.

human Dopamine Transporter (DAT), SLC6A3 (gene 6531), sequence (Q01959 whole entry, looked up): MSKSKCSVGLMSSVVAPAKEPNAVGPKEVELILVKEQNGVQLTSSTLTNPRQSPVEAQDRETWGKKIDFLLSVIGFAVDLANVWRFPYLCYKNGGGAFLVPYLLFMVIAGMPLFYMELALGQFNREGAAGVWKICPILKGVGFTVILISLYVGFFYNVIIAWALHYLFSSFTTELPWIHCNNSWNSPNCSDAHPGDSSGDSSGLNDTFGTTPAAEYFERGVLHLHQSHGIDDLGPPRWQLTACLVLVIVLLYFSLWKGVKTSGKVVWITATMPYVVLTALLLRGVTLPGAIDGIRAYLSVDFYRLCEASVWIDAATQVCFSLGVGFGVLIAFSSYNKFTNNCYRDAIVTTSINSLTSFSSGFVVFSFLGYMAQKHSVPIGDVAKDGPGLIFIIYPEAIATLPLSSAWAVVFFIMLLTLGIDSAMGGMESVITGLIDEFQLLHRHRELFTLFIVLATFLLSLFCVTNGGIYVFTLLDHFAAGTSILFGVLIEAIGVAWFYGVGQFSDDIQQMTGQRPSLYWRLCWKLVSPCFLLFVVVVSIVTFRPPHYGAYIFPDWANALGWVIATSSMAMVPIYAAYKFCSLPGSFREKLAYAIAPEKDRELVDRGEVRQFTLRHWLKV
guinea pig Sigma Receptor, Non-selective Binding, SIGMAR1 (gene 100135589), sequence (Q60492 whole entry, looked up): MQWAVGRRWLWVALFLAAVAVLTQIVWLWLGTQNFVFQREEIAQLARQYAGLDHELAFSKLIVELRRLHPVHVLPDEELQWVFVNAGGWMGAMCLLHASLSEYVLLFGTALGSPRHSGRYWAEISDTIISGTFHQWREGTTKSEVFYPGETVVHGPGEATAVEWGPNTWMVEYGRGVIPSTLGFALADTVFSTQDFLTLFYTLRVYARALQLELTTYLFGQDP
Peroxisome proliferator-activated receptor gamma (Homo sapiens), sequence (P37231 whole entry, looked up): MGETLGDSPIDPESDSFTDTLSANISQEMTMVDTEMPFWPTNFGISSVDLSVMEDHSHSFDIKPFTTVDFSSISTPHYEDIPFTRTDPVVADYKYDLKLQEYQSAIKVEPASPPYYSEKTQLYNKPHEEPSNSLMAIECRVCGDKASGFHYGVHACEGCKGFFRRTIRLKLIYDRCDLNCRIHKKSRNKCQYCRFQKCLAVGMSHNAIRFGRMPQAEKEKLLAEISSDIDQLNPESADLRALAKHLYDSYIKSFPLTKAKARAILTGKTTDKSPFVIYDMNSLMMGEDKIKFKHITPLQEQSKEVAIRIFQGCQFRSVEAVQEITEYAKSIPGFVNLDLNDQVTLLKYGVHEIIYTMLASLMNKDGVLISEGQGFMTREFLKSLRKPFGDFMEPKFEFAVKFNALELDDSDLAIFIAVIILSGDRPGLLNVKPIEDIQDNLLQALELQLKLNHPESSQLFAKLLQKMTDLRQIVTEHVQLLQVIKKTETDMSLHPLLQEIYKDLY
Estrogen receptor beta (Homo sapiens), sequence (Q92731 whole entry, looked up, the tested form may be a part): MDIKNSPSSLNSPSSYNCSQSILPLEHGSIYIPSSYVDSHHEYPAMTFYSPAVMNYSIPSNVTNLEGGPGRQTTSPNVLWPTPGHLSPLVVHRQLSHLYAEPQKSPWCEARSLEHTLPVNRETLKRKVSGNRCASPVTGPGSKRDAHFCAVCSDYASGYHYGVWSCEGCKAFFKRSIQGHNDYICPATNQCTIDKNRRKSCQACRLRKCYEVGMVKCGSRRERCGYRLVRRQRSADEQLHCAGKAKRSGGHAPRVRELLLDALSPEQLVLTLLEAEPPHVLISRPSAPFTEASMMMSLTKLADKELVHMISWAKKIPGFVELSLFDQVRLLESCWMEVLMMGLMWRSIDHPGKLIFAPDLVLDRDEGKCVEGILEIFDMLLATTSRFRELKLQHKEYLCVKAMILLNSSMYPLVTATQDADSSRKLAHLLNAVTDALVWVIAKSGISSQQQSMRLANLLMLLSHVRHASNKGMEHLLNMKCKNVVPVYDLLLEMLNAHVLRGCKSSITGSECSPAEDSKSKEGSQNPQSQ
Norway rat Vesicular Monoamine Transporter (VMAT2), neurotransmitter transporter, Slc18a2 (gene 25549), sequence (Q01827 whole entry, looked up): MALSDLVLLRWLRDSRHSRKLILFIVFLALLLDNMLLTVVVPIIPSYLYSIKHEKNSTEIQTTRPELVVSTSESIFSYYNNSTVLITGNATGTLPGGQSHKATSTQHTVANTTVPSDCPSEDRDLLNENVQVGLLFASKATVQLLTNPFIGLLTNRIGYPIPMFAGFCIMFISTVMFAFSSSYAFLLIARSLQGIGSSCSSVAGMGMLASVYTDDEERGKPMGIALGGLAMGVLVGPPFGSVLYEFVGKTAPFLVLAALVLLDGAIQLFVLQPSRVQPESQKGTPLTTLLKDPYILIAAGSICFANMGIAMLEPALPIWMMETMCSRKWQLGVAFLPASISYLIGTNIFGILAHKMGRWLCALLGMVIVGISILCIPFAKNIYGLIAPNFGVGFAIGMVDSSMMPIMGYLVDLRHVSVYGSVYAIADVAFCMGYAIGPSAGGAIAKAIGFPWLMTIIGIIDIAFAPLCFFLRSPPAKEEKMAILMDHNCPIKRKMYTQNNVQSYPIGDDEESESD
mouse Estrogen Receptor alpha (Era), Esr1 (gene 13982), sequence (P19785 whole entry, looked up): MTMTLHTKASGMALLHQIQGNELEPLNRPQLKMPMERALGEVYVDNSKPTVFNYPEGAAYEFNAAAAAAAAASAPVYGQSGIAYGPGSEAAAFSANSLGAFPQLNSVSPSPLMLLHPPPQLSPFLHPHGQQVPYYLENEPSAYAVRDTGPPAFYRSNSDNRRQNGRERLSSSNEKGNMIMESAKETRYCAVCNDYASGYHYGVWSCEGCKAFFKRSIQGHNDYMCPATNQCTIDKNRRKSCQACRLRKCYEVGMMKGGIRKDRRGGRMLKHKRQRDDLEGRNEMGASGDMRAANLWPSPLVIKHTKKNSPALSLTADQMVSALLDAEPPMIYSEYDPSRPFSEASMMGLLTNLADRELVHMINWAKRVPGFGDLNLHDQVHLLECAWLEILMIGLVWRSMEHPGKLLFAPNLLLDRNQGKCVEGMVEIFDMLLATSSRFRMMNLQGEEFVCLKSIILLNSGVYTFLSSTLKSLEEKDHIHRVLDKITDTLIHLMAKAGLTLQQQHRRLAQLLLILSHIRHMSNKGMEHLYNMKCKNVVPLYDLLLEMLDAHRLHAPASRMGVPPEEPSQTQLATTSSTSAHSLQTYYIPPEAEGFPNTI

As to `CCOP(=S)(OCC)Oc1nc(Cl)n(C(C)C)n1`, in experiment [1], the compound was classed as inactive.

With `CCCCOCN(C(=O)CCl)c1c(CC)cccc1CC`, the outcome in experiment [2] and in [4] was inactive. Besides, the AC50 in [3] was 8.18 µM (active).

With `CCNC(=O)NC(=O)C(C#N)=NOC`, the compound was called inactive in experiment [3] and in [5].

Take `CNC(=O)Oc1cccc2ccccc12`: the outcome (in [6]; in the experiment with PGR (gene 5241); in experiment [7]; in experiment [8]; in experiment [10]) was inactive. Moreover, the AC50 in experiment [9] is 7.36 µM (active).

Regarding `CSC(=O)c1c(C(F)F)nc(C(F)(F)F)c(C(=O)SC)c1CC(C)C`, in experiment [2], the half-maximal activity concentration (AC50) is 18.1 µM (active). Besides, the compound was called inactive in experiment [11] and in experiment [12].

On to `CC(C)C1(C)N=C(c2ncccc2C(=O)O)NC1=O` (stereo unspecified), for which the compound was called inactive in experiment [3] and in experiment [5].

Turning to `COC(=O)NC(=S)Nc1ccccc1NC(=S)NC(=O)OC`, the call in experiment [2] and in experiment [10] was inactive.

Turning to `N#CN=C1SCCN1Cc1ccc(Cl)nc1`, the compound was classed as inactive in experiment [11].

As for `CCNP(=S)(OC)O/C(C)=C/C(=O)OC(C)C` (stereo unspecified), the compound was called inactive in experiment [2], in experiment [5] and in experiment [13].

Consider `CC1(C)C(C(=O)OC(C#N)c2cccc(Oc3ccccc3)c2)C1(C)C` (stereo unspecified), for which the compound was classed as inactive in [2]. In addition, the half-maximal activity concentration (AC50) is 15.8 µM (active) in [14] and 9.99 µM (active) in experiment [12].

For `CC(C)NC(=O)N1CC(=O)N(c2cc(Cl)cc(Cl)c2)C1=O`, the call in experiment [13] and in [1] was inactive.

For `CCSC(=O)N1CCCCCC1`, the compound was classed as inactive in experiment [2] and in experiment [13].

For the compound `CCN(CC)C(=O)C(C)Oc1cccc2ccccc12` (stereo unspecified), in [2], the compound was called inactive. Moreover, the results for the AC50 in [11] and in experiment [12] were 18.8 µM (active) and 10.4 µM (active), respectively.

On to `Nc1c(Cl)c(Cl)nc(C(=O)O)c1Cl`, for which the result in experiment [2] and in experiment [15] was inactive.

On to `CC(C)N1C(=O)c2ccccc2NS1(=O)=O`, for which the half-maximal activity concentration (AC50) is 6.37 µM (active) in [16] and 14.2 µM (active) in experiment [17]. Further, the result in [8] was inactive.

With `CC1(C)CON(Cc2ccccc2Cl)C1=O`, in experiment [2], the compound was called inactive. Moreover, the AC50 in experiment [11] is 15.2 µM (active); in experiment [12] it was 6.47 µM (active).

Values taken from PubChem BioAssay (EPA / NIEHS).
